# T1: DVL2 416-511 DEP (domain begin residue: 416, domain end residue: 511), O14641
# T1 chain: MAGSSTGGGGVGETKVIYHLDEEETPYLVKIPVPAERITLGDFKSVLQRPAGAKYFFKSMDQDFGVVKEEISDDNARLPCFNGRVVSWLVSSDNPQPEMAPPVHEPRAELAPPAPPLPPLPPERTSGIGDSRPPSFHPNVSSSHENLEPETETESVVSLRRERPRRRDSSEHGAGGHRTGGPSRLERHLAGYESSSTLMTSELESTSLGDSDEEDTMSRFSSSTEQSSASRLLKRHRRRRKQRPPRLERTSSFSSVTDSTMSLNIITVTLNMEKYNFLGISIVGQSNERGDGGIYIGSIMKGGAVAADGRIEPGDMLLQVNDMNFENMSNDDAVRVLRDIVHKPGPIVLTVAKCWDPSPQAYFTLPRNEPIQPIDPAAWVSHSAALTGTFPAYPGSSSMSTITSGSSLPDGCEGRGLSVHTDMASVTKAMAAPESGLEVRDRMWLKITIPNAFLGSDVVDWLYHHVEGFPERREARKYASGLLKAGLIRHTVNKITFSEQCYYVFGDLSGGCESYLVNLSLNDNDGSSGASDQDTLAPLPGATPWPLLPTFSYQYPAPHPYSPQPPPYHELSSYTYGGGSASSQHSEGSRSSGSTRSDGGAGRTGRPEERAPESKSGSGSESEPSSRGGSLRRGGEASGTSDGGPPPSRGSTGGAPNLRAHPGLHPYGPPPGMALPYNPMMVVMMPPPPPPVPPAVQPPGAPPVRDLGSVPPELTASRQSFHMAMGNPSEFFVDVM
# T2: DVL3 407-503 DEP (domain begin residue: 407, domain end residue: 503), Q92997
# T2 chain: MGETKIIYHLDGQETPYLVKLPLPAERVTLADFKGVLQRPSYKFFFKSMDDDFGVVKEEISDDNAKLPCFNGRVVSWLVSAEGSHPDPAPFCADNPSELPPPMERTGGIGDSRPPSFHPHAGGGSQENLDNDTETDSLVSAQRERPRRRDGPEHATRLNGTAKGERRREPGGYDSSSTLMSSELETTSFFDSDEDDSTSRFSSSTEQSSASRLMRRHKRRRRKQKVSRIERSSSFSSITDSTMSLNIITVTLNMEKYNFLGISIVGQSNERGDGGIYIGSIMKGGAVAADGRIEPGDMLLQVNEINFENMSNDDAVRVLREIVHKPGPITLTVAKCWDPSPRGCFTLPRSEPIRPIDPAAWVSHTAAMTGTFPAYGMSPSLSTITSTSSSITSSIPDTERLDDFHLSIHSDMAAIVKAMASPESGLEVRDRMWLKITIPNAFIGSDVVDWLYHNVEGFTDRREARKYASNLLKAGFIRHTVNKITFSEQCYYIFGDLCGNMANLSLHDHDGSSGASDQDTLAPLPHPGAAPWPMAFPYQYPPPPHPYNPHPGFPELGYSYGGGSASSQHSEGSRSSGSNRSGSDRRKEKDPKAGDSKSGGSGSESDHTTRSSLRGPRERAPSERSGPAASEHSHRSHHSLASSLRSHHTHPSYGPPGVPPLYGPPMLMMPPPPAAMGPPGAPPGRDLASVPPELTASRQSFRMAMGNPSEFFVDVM
# T3: DOK7 105-219 IRS (domain begin residue: 105, domain end residue: 219), Q18PE1
# T3 chain: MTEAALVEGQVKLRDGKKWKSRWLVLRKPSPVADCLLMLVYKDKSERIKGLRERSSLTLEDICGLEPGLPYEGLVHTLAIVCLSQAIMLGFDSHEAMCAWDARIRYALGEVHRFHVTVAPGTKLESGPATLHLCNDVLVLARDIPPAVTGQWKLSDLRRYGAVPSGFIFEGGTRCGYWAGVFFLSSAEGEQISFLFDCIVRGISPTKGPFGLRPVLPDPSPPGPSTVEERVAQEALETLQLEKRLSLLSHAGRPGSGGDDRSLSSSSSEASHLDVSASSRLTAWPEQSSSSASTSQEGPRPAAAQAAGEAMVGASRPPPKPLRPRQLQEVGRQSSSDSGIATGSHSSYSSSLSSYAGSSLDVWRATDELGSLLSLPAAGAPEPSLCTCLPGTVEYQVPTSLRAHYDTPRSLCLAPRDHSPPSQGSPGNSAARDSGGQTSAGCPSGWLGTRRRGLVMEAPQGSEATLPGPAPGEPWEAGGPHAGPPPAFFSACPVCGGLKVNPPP
# T4: DVL1 406-503 DEP (domain begin residue: 406, domain end residue: 503), O14640
# T4 chain: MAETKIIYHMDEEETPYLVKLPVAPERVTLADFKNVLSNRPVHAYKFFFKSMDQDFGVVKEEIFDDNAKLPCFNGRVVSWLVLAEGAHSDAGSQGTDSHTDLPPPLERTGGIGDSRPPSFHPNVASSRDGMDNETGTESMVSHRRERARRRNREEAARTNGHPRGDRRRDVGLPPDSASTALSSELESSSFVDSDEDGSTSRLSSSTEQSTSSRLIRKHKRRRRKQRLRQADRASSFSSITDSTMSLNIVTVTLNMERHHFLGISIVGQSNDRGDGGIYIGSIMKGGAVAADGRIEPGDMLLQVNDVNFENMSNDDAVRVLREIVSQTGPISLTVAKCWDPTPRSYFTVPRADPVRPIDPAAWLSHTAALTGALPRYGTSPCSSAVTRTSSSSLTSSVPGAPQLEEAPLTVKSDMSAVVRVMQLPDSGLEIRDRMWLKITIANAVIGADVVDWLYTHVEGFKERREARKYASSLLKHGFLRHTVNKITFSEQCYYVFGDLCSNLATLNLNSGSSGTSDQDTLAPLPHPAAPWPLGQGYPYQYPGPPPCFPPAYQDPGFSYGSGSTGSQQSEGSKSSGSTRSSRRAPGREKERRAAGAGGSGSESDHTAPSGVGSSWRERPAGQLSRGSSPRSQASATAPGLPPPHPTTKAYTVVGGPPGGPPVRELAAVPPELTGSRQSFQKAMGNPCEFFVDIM
# Tests used:
# Test in all cases: phage ELISA signal ratio (GST-PRM binding over GST background); higher = stronger binding of peptide-phage to the PRM
# [1] = target: T1, DVL2 416-511 DEP (domain begin residue: …
# Method in brief: (§1)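 Five rounds of selection were carried out against human peptide recognition domains fused to the C-terminus of glutathione S-transferase (GST) and expressed in 96-well plates. The M13 phage library presented randomized hexadecapeptides, cysteine-free and glycine-flanked, on the gene-8 major coat protein. For each value, the phage ELISA signal on the GST-domain fusion was divided by the signal on GST alone.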
# [2] = target: DYNLL1 1-89 Dynein_light (domain begin residue: 1, domain end residue: 89), P63167
# Sequence of DYNLL1 1-89 Dynein_light (domain begin residue: 1, domain end residue: 89), P63167 (P63167 whole entry): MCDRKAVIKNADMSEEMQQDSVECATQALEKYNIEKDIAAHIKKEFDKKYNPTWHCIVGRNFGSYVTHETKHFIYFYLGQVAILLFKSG
# Method in brief: as §1
# [3] = target: T2, DVL3 407-503 DEP (domain begin residue: …
# Method in brief: as §1
# [4] = target: T3, DOK7 105-219 IRS (domain begin residue: …
# Method in brief: as §1
# [5] = target: T4, DVL1 406-503 DEP (domain begin residue: …
# Method in brief: as §1
binder,measurement,setting,value
VFWENQHWMQDLNPEW,phage ELISA signal ratio,[1],26.1
PETPYFSDGMWWWVKP,phage ELISA signal ratio,[1],28.8
TQTPVWGMDGWMWVTV,phage ELISA signal ratio,[2],19.5
TQTSWWWSETPMFPFM,phage ELISA signal ratio,[2],3.08
WQMNHLEEWRAYAETL,phage ELISA signal ratio,[3],24.2
YQPDMRMQDGKWYWII,phage ELISA signal ratio,[1],20.4
SQTEWDWLEREWKPSI,phage ELISA signal ratio,[2],19.4
PLENPTYKDGLWWWSV,phage ELISA signal ratio,[1],24.4
TQTGMWDETDSREHWD,phage ELISA signal ratio,[2],11.5
VQTDPWVGQLGDFMFV,phage ELISA signal ratio,[2],17.1
EMWYWDAVQGVPYKQG,phage ELISA signal ratio,[1],23.9
MWYWDPGENTAIWVEQ,phage ELISA signal ratio,[1],22.1
FETTWVLENGWWLPQA,phage ELISA signal ratio,[4],9.36
PKYQFSLSAESLQWLM,phage ELISA signal ratio,[3],18.1
AYYWSITLGDIVYMVD,phage ELISA signal ratio,[1],16.1
YWFWNPEIMDAQYMPV,phage ELISA signal ratio,[1],7.02
VQTDWYGVDGFWVPVL,phage ELISA signal ratio,[2],18.1
LQTPDWMWAPNVLESM,phage ELISA signal ratio,[2],6.16
TQTEFYASDWWMMENV,phage ELISA signal ratio,[2],15.6
PDLAAWRIWIMEEEQV,phage ELISA signal ratio,[3],22.4
MWFWNLDEAMPIWTAM,phage ELISA signal ratio,[1],13.3
LWFWDVETGNAYKTQE,phage ELISA signal ratio,[1],14.1
QAVPMWQDEHGYWWWN,phage ELISA signal ratio,[1],33.3
KWMIDLTDWEAYWVPS,phage ELISA signal ratio,[1],26.7
WTQTEDPWEYTWLDLV,phage ELISA signal ratio,[2],17.8
VHWTLQSVTDWKWVPQ,phage ELISA signal ratio,[5],31.9
IYWDWEDGYIYEHQPE,phage ELISA signal ratio,[1],18.2
MDGWFWDHAPHFTMDF,phage ELISA signal ratio,[3],4.23
WEWQFWQDYMAQFPSE,phage ELISA signal ratio,[5],3.48

# Source: the supplement of paper PMC7724964
